ERG-DNA inh – qHTS for Small Molecule Inhibitors of the ERG Ets/DNA interaction. fluorescence polarization, His-ERG Ets domain / labelled DNA. Potency, µM (highest dose often 76.9 µM), without a hit: at the top dose FP activity, negative = inhibition, most hits filed as inhibitors. 0.028% of 370,000 active; active = well fitted inhibition curve with a large enough effect in the polarisation, with a control signal flat; inconclusive = small, poorly fitted or top-dose-only effect, or effect the other way, or a change in a side signal; inactive = no such curve, though single readings can be large or run the other way; the % refers to the polarisation;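 note: polarization taken with two DNA probes labelled with fluorescein and Texas red; % of control where 0% means no effect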
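His-tagged ERG Ets domain (1 uM in the protein solution; 300mM KCl, 50mM Tris-HCl, 1mM EDTA, 1mM DTT, pH 7.5) received compound, then a probe mix of 5 nM fluorescein-DNA and 100nM Texas-615-DNA. Fluorescence polarization was read for both dyes.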
p53 reactivation – qHTS assay for re-activators of p53 using a Luc reporter; Potency, µM (series often up to 92.2 µM), without a hit: top-dose activity change, positive = activation, hits mostly activators; H1299 p53-A138V BP100-luciferase reporter, luminescence, 24 h; 0.063% of 320,000 active; AID 504706, 2011; note: % of control where 0% means no effect; nearly all actives have a fitted effect of over 45% in size
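p53-null H1299 cells stably carrying temperature-sensitive p53-A138V and a BP100-luciferase reporter were pinned with compounds (4-point, 1:5 series) and held 24 hrs at 37 deg C. Luminescence was read 10 min after detection reagent.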
Tb PFK inh – qHTS Assay to Find Inhibitors of T. brucei phosphofructokinase; ATP-dependent 6-phosphofructokinase (Trypanosoma brucei brucei), O15648; T. brucei PFK, ADP-Glo luminescence; Potency, µM (doses to about 57.5 µM), for inactives: at the highest dose activity, negative = inhibition, actives largely listed as inhibitors; 0.17% of 330,000 active;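 note: 0% = uninhibited 1x PFK enzyme wells and -100% = no-enzyme wells; nearly all actives have a fitted effect of over 60% in size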
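ADP-Glo luminescence quantified ADP after 45 min at room temperature, with 1.25 nM T. brucei PFK, 0.1 mM ATP and 0.5 mM fructose-6-phosphate in pH 8.0 TEA buffer. qHTS titrations up to 57 µM; curves classified by quality.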
GCN5L2 inh – qHTS Assay for Inhibitors of GCN5L2; Histone acetyltransferase KAT2A (Homo sapiens), Q92830; GCN5L2 HAT assay, ThioGlo1 CoA-SH fluorescence; Potency, µM (top dose mostly 58.9 µM), for the others: at the highest dose activity change, negative = inhibition, actives largely listed as inhibitors; 0.21% of 390,000 active; note: % is set by controls: 0 for no effect and ±100 for the full control effect
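Preincubate 20nM GCN5L2 with compound 15 min, RT → add 50uM ThioGlo1 + 75uM H3(1-25) + 70uM acetyl-CoA → read fluorescence 0 and 20 min. Primary qHTS; fluorescent artifacts likely.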
AT treatment – qHTS Assay for Identifying a Potential Treatment of Ataxia-Telangiectasia; Potency, µM (series often up to 57.5 µM), inactives show at the top dose activation, actives largely listed as activators; 0.19% of 320,000 active; F2112 A-T fibroblasts, KAP-1 phosphorylation AlphaLISA; neocarzinostatin DNA damage 30 min before lysis; note: % of control where 0% means no effect; nearly all actives have a fitted effect of over 45% in size
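hTERT-immortalized A-T patient fibroblasts (F2112), 500 cells/well in OPTI-MEM, 1% FBS, got compounds for 60 min, then NCS for 30 min at 37C. Lysates were then assayed for phospho-KAP-1 by AlphaLISA (anti-pKAP1 donor, anti-KAP1 acceptor beads), 6 hr at 25C.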
S-ASM inh – Inhibitors of Secretory Acid Sphingomyelinase (S-ASM): qHTS; Potency, µM (doses to about 57.5 µM), inactives show top-dose activity change, negative = inhibition, actives largely listed as inhibitors; 0.006% of 340,000 active; placental ASM, HMU-PC fluorogenic substrate, 60 min; AID 504937, 2011; Sphingomyelin phosphodiesterase (Homo sapiens), P17405
Target sequence (P17405 47-631 limits assumed): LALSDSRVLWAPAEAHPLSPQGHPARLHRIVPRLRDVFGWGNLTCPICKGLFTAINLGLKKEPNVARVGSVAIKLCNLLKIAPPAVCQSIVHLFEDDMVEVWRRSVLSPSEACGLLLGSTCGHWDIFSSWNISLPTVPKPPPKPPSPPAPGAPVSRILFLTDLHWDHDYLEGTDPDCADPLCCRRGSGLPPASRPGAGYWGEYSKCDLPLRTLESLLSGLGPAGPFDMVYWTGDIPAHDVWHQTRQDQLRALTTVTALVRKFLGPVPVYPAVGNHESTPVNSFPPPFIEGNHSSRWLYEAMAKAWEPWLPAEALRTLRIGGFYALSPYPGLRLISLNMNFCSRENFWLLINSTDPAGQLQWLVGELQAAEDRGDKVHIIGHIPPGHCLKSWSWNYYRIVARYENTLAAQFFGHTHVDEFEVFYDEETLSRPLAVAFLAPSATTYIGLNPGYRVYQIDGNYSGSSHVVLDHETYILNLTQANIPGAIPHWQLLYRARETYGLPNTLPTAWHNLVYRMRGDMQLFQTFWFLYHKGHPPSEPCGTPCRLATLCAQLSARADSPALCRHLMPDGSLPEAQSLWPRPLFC
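Human placenta-derived ASM enzyme was preincubated with compound for 10 minutes at room temperature, then given fluorogenic substrate HMU-PC0 (9 uM final) for 60 minutes at 37 °C; a pH 10 stop preceded fluorescence reading at Ex 386/Em 447 nm.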
Numbers without * were called inactive; i = inactive; ? = inconclusive; . = no result shown. Shown are actives, neighbours in structure and some others; about 0.55% of the full set was active somewhere. Unless noted, calls come from the whole dose curve; as a rule, active = well fitted curve in the direction sought with a large enough effect; inconclusive = small, poorly fitted or top-dose-only effect, or another doubt; inactive = no such curve, though single readings can be large; an effect the other way counts as inactive or inconclusive. Potency is the fitted concentration of half-maximal effect.

SMILES | ERG-DNA inh | p53 reactivation | Tb PFK inh | GCN5L2 inh | AT treatment | S-ASM inh
Cc1cc(C)c2c(=O)n(CC(=O)NCCCN3CCN(c4ccccc4F)CC3)sc2n1 | -3% | -14% | 12µM* | ? | -8% | 2%
Cc1cc(C)c2oc(-c3cc(NC(=O)Cc4ccccc4)ccc3Cl)nc2c1 | -4% | . | . | 2% | . | .
O=c1c2ccccc2sc2ccc(C#CC3(O)CCCCC3)cc12 | -17% | . | . | . | . | 142%
Cc1ccc2c(c1)C(Cc1ccccc1F)C(=O)N2 (stereo unspecified) | 2% | . | . | -6% | . | .
Cn1c(N=Nc2ccccc2)nc2ccccc21 | -4% | . | 12µM* | -5% | -5% | -7%
CC1(C(=O)N2CCN(C(=O)c3ccco3)CC2)CC1(Br)Br (stereo unspecified) | 13% | -15% | 6% | 6.3µM* | 0% | 2%
O=Cc1ccc(N2N=C(c3ccccc3)CC2c2ccccc2)cc1 (stereo unspecified) | -8% | -2% | -1% | 1% | 34% | i
Cc1cccc(NC(=O)CSc2nc3ccc(NC(=O)c4ccccc4)cc3s2)c1 | 2% | . | . | -7% | . | .
CCC(=O)OC1=CN(Cc2ccccc2)S(=O)(=O)c2ccccc21 | -2% | . | . | -13% | . | .
Cc1c(N=C2SCC(=O)N2/N=C\c2ccc(Br)cc2)c(=O)n(-c2ccccc2)n1C | -3% | -9% | 6% | 2% | -9% | 2%
CCC(=O)Nc1cccc(C(=O)OCc2cccc([N+](=O)[O-])c2)c1 | 7.1µM* | -9% | 2% | 9% | 5% | -1%
O=C(N/N=C/c1ccc2c(c1)OCO2)c1ccc(Br)o1 | -13% | 3.2µM* | ? | -5% | -5% | 3%
CC1CCc2c(sc(/N=C/c3ccco3)c2C(N)=O)C1 (stereo unspecified) | 1% | 14% | 1% | -8% | 16µM* | 5%
Cc1cc(C)c2c(CC(=O)N3CCN(c4cccc(Cl)c4)CC3)coc2c1 | -10% | . | . | -10% | . | .
CCC(=O)N1CCc2cc(S(=O)(=O)NC(Cc3ccccc3)C(=O)NCc3cccc(OC)c3)ccc21 (stereo unspecified) | 1% | . | . | -11% | . | .
CCc1ccc(CCOc2ccc(CC3SC(=O)NC3=O)cc2)nc1 (stereo unspecified) | -4% | . | . | -12% | . | -1%
CCCCCn1cc2c(c1-c1ccc(Cl)cc1)c(=O)n(C)c(=O)n2C | -3% | . | . | -4% | . | .
CCOC(=O)c1ccc(NC(=O)c2c(NCc3cccs3)sc3c2CCCCC3)cc1 | 5% | . | . | 22µM* | . | .
O=C1NC(=O)c2c1c(-c1ccccc1)cc1[nH]c3ccc(O)cc3c21 | . | . | . | 4% | . | .
O=C1NN(c2ccc(Cl)c(Cl)c2)C(=O)/C1=C/c1cccc(OC(=O)c2cccs2)c1 | . | 6% | 2% | 35µM* | 7% | .
COC(=O)C1=CN(C2CC2)C=C(C(=O)OC)C1c1ccc(C(=O)OC)cc1 | -2% | 0% | -2% | ? | 32µM* | i
COc1ccccc1C(=O)c1c(C)c(CCC#N)n2ccccc12 | -12% | -3% | 1% | -2% | -3% | -5%
COc1cccc(OC)c1C(=O)NC(=O)Nc1c(C)cccc1C | -6% | 4% | 1% | 4% | 3.5µM* | 4%
CCC12CN(C(=O)c3ccc([N+](=O)[O-])cc3)CC(CC)(CN(C(=O)c3ccc([N+](=O)[O-])cc3)C1)C2=O | -4% | -1% | 0% | -5% | 7.1µM* | -1%
CCN1CCN(c2nc(N)c([N+](=O)[O-])c(Nc3ccc(C)c(C)c3)n2)CC1 | -3% | -3% | 3% | -2% | -7% | -5%
SMILES | ERG-DNA inh | p53 reactivation | Tb PFK inh | GCN5L2 inh | AT treatment | S-ASM inh
c1ccc2c(N3CCOCC3)nc(N3CCOCC3)nc2c1 | -3% | 16% | -2% | -5% | . | i
COc1cc(C)c(/C=C/C(C)=C/C=C/C(C)=C/C(=O)O)c(C)c1C | -14% | . | . | 25µM* | . | -4%
CCOC(=O)c1ccc(NC(=O)N2CCN(C(=O)c3ccco3)CC2)cc1 | 35µM* | 1% | -9% | -4% | 6% | 4%
CCOC(=O)C1CCN(C(=O)Nc2ccc3nc(-c4ccco4)c(-c4ccco4)nc3c2)CC1 | -8% | 5% | ? | ? | -2% | i
CCOC(=O)N1CCC(N(C(=O)Nc2ccc(Cl)c(Cl)c2)C(C)CC)CC1 (stereo unspecified) | . | 3% | 24µM* | -13% | 9% | -16%
Cc1cnc(CNc2ncncc2-c2c(C)noc2C)cn1 | . | . | . | -8% | . | .
Nc1nc(-c2ccc3c(c2)OCCO3)c(CC(=O)O)s1 | 8% | ? | -3% | 35µM* | 8% | 9%
CCC(=O)N[C@@H]1Cc2ccccc2[C@@H](c2ccccc2)C1 | . | . | . | -15% | . | .
Clc1ccc(CN2CC[C@H]3C=CCc4cccc(c43)C2)cc1 | -7% | -8% | -6% | -2% | 35µM* | 13%
CC1=NN(C(C#N)c2ccc([N+](=O)[O-])cc2)C(C)(C)C1 (stereo unspecified) | 3% | 12% | 6% | -1% | 3.5µM* | -2%
C(=C\c1ccccc1)/C=N/Nc1nc2ccccc2[nH]1 | 3% | 8.9µM* | 7% | -10% | -1% | -4%
Cc1ccc(Cl)cc1N1CCN(C(=O)c2cn(C)c3ccc(S(=O)(=O)N4CCCC4)cc3c2=O)CC1 | 3% | . | . | 0% | . | .
Cc1cc(C)cc(NC(=O)CSc2nc3ccccc3nc2N2CCCC2)c1 | 5% | 6% | -2% | ? | 13% | 46%
CCc1nnc(NC(=O)C(CC)CC)s1 | 2% | -4% | -4% | 2% | 40µM* | 1%
O=C(OC1Cc2c(O)cc(O)cc2OC1c1cc(O)c(O)c(O)c1-c1c(C2Oc3cc(O)cc(O)c3CC2OC(=O)c2cc(O)c(O)c(O)c2)cc(O)c(O)c1O)c1cc(O)c(O)c(O)c1 (stereo unspecified) | . | . | . | 14µM* | . | .
CC(C)c1ccc(NC(=O)C(Cc2ccccc2)n2cccc2)cc1 (stereo unspecified) | 10% | . | . | -8% | . | .
COc1ccc(C2CC(c3ccccc3)=NN2c2ccc(C(N)=O)cc2)cc1 (stereo unspecified) | 13% | -6% | 0% | 2% | 49% | i
O=C(NCCc1ccccc1)c1nnc(CS(=O)(=O)c2ccccc2)o1 | 3% | . | 0% | 4.5µM* | -3% | -1%
CCc1ccc(S(=O)(=O)c2cnc(SCC(=O)Nc3ccc(OC)cc3OC)[nH]c2=O)cc1 | 5% | . | . | -3% | . | .
COc1ccc(S(=O)(=O)Nc2ccccc2OC)cc1NC(=O)c1cc2ccccc2oc1=O | 1% | 22µM* | 3% | -8% | 14% | -8%
